Here are results for 4 compounds from PubChem BioAssay (Tox21).

Assay [1] addresses Acetylcholinesterase (Homo sapiens) (UniProt P22303). The assay is described as follows: Acetylcholinesterase (AChE) small molecule antagonists: fluorescence cell-based qHTS assay (AID 1347398; calls by dose curve; also: nearly all actives have a fitted effect of over 50% in size; also: potency is read from the fitted curve at half-maximal effect). To be noted: Potency: AChE activity; outcome: AChE activity. Summed up: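 Endogenous acetylcholinesterase of SH-SY5Y neuroblastoma cells is measured in situ. After overnight attachment and 30 min compound exposure, cells receive acetylthiocholine and Thiolite Green; fluorescence is read after 40 min at room temperature.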
On the technique in general: qHTS replaces the single test concentration by a dilution series.

Assay [2] has the same target. The assay is described as follows: Acetylcholinesterase (AChE) small molecule antagonists: enzyme-based qHTS assay with human liver microsomes (AID 1347399; calls by dose curve; also: nearly all actives have a fitted effect of over 60% in size). Conditions: Potency: qHTS inhibition; outcome: qHTS inhibition. Summed up:
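Recombinant human AChE (50 mU/mL in the enzyme mix) and human liver microsomes (0.25 mg/mL final) were preincubated with compound and NADPH (0.25 mg/mL final) for 30 min at 37 C. Acetylthiocholine/DTNB was then added; thiocholine was read colorimetrically after 10 min at room temperature.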

Assay [3] in a line: qHTS assay for small molecules that induce genotoxicity in human embryonic kidney cells expressing luciferase-tagged ATAD5 (AID 651632). Also: nearly all actives have a fitted effect of over 15% in size. The method in brief: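 Increased luciferase signal from ATAD5-tagged reporter cells indicates DNA-damage-driven ATAD5 induction. HEK293T cells are treated for 16 hr at 37C before detection with Amplite.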
Assay [4] can be described thus: qHTS assay for small molecule agonists of the p53 signaling pathway - cell viability (AID 651633; calls by dose curve;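 also: p53RE-bla HCT reporter cells with a stable beta-lactamase p53 reporter; series mostly up to about 83 µM; nearly all actives have a fitted effect of over 30% in size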). The method in brief: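 p53RE-bla cells were treated with compound for 16 hours at 37 C. Cytotoxicity was then measured as CellTiter-Glo luminescence after 30 min at room temperature.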
Assay [5] in a line: qHTS assay for small molecule disruptors of the mitochondrial membrane potential - cell viability (AID 720634; calls by dose curve;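 also: human HepG2 liver cancer cells; series mostly up to about 83 µM; nearly all actives have a fitted effect of over 20% in size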). Summed up:
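After overnight attachment at 37 C, HepG2 cells received compound or DMSO vehicle for 1 hr. Viability is then taken from ATP-driven luminescence following a 30 min room-temperature CellTiter-Glo step.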

A short description of assay [6]: qHTS assay to test for compound auto fluorescence at 590 nm (red) in HepG2 cells (AID 720674). The method in brief: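 Seeding: 2,000 HepG2 cells/well, MEM/10% FBS, overnight 37 C. Dosing: compound vs DMSO. Incubation: 1 hr, 37 C, 5% CO2. Read: fluorescence 540 ex/590 em, Rose Bengal sodium as red reference.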
Assay [7] is described as follows: qHTS assay to test for compound auto fluorescence at 535 nm (green) in HepG2 cells (AID 720675).
Assay [8] in a line: qHTS assay to test for compound auto fluorescence at 460 nm (blue) in HEK293 cells (AID 720678). The method in brief:
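Cells were seeded and left to adhere for 4-5 hr at 37C. Compounds were then pin-transferred. After an overnight incubation at 37C under 5% CO2, intrinsic fluorescence at 405/460 nm was measured and referenced to triamterene.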

Assay [9] is described as follows: qHTS assay to test for compound auto fluorescence at 590 nm (red) in HEK293 cells (AID 720679). The method in brief:
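Each well held 2,000 HEK293 cells in medium containing 10% dialyzed FBS. Following 4-5 hr attachment at 37C, 23 nL test compound or DMSO was added; plates sat overnight, and red fluorescence (540/590nm) was recorded.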

A short description of assay [10]: qHTS assay to test for compound auto fluorescence at 535 nm (green) in HEK293 cells (AID 720680).
A short description of assay [11]: qHTS assay to test for compound auto fluorescence at 460 nm (blue) in HEK293 cell free culture (AID 720681). Summed up: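 Compounds were added to cell-free DMEM with 10% FBS and fluorescence read directly. The blue channel used 405 nm excitation and 460 nm emission, with triamterene as the reference fluorophore.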
Assay [12] is described as follows: qHTS assay to test for compound auto fluorescence at 535 nm (green) in HEK293 cell free culture (AID 720682). The method in brief: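 Compounds were pin-transferred into cell-free DMEM with 10% FBS, and green fluorescence was read at excitation 485 nm and emission 535 nm. Intensities were expressed as fluorescein-equivalent values.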
The nature of assay [13]: qHTS assay to test for compound auto fluorescence at 590 nm (red) in HEK293 cell free culture (AID 720683). The method in brief: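 Cell-free wells of DMEM with 10% FBS received compound, and intrinsic fluorescence was read at excitation/emission 540/590 nm. Values expressed as equivalence to Rose Bengal sodium.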
A short description of assay [14]: qHTS assay to test for compound auto fluorescence at 590 nm (red) in HepG2 cell free culture (AID 720684). Summed up:
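Compounds are added to culture medium (MEM, 10% FBS) lacking cells, then fluorescence is read at excitation 540 nm, emission 590 nm, with Rose Bengal sodium as the equivalency standard.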

The nature of assay [15]: qHTS assay to test for compound auto fluorescence at 460 nm (blue) in HepG2 cell free culture (AID 720685). Summed up:
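Compound (23 nL) or DMSO pinned into cell-free MEM with 10% FBS; blue fluorescence read at 405/460 nm excitation/emission, expressed as auto-fluorescence equivalency to triamterene.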

A short description of assay [16]: qHTS assay to test for compound auto fluorescence at 535 nm (green) in HepG2 cell free culture (AID 720686).
Assay [17] can be described thus: qHTS assay to test for compound auto fluorescence at 460 nm (blue) in HepG2 cells (AID 720687). Summed up:
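HepG2 cells in MEM with 10% FBS, attached overnight at 37 C, were exposed to compound or DMSO for 1 hr at 37 C, 5% CO2. Blue fluorescence was read at 405/460 nm, with triamterene as reference fluorophore.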

Assay [18] deals with Glucocorticoid receptor (Homo sapiens) (UniProt P04150). The assay can be described thus: qHTS assay to identify small molecule agonists of the glucocorticoid receptor (GR) signaling pathway (AID 720691; active = well fitted activation curve with a large enough effect in the signal ratio in the repeat runs, not every such curve was filed as active; inconclusive = weak or mixed curves, or effect the other way; inactive = no such curve, though single readings can be large or run the other way; the % refers to the signal ratio). Summed up: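 Agonist mode in a HeLa line carrying a GRE-controlled beta-lactamase reporter. Compounds act for 18 h at 37 C before a 2 h room-temperature FRET substrate step and fluorescence reading.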
Sequence of Glucocorticoid receptor (Homo sapiens) (P04150 whole entry, looked up): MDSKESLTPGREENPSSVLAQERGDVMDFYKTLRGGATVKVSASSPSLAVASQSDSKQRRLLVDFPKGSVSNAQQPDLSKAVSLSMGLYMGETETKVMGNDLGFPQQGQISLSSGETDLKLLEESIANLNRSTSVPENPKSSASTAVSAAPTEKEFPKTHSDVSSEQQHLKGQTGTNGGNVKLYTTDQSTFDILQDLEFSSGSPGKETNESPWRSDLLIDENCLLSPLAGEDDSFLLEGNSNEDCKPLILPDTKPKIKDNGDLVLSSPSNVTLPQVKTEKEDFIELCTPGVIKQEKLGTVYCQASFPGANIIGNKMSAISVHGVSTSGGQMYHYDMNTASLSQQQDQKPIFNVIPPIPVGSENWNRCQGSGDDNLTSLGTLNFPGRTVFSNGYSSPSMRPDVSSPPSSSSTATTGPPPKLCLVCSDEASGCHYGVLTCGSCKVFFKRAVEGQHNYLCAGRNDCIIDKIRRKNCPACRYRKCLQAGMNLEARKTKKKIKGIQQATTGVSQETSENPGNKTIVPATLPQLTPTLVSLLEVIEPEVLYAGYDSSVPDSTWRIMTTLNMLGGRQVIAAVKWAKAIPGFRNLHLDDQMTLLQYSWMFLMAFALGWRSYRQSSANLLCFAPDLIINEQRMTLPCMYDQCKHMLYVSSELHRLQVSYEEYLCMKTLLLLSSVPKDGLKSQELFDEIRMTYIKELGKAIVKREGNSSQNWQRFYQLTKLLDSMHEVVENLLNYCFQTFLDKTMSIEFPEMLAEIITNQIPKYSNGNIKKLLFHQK

For assay [19] the target is unchanged. The assay is described as follows: qHTS assay to identify small molecule antagonists of the glucocorticoid receptor (GR) signaling pathway (AID 720692; active = well fitted inhibition curve with a large enough effect in the signal ratio in the repeat runs, not every such curve was filed as active; inconclusive = weak or mixed curves, or effect the other way; inactive = no such curve, though single readings can be large or run the other way; the % refers to the signal ratio; also: potency is read from the fitted curve at half-maximal effect). The method in brief: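 Cells plated, rested 4 h at 37 C/5% CO2; compounds in DMSO pin-transferred; dexamethasone added to 5 nM final; 18 h at 37 C; B/G FRET substrate added, 2 h room temperature; fluorescence measured.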

Assay [20] can be described thus: qHTS assay to identify small molecule antagonists of the glucocorticoid receptor (GR) signaling pathway - cell viability counter screen (AID 720693). Also: nearly all actives have a fitted effect of over 55% in size.
Assay [21] is described as follows: qHTS assay for identifying genotoxic compounds that show differential cytotoxicity against isogenic chicken DT40 cell lines with known DNA damage response pathways - wild type cell line (AID 743012). Also: potency is read from the fitted curve at half-maximal effect; nearly all actives have a fitted effect of over 60% in size. The method in brief: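 Cells (DT40 wild type, 300/well) are treated with DMSO-dissolved compounds after a ~0.5 h pre-incubation and kept 40 h at 37 C/5% CO2. Viability is then measured by CellTiter-Glo luminescence following 30 min at room temperature.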

Assay [22] in a line: qHTS assay to identify small molecule antagonists of the androgen receptor (AR) signaling pathway - cell viability counter screen (AID 743033; also: nearly all actives have a fitted effect of over 45% in size).
A short description of assay [23]: qHTS assay to identify small molecule antagonists of the androgen receptor (AR) signaling pathway using the MDA cell line - cell viability counter screen (AID 743041; also: nearly all actives have a fitted effect of over 45% in size). Summed up: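 Same-well cytotoxicity was assessed by CellTiter-Fluor in MDA-kb2 AR-luc cells after 16 h of compound treatment under R1881 agonism.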
Assay [24] has as its target Estrogen receptor (Homo sapiens) (UniProt P03372). The assay can be described thus: qHTS assay to identify small molecule antagonists of the estrogen receptor alpha (ER-alpha) signaling pathway (AID 743069; active = well fitted curve in the direction sought with a large enough effect in the signal ratio in the repeat runs, not every such curve was filed as active; inconclusive = weak or mixed curves, or effect the other way; inactive = no such curve, though single readings can be large or run the other way; the % refers to the signal ratio). The method in brief:
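Reporter cells (ER-alpha-bla, HEK293 background) are conditioned overnight in stripped-serum medium (2% charcoal-stripped FBS). Compound and 17beta-estradiol exposure runs 18 hr at 37C, 5% CO2.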

For assay [25] the target is unchanged. The assay is described as follows: qHTS assay to identify small molecule agonists of the estrogen receptor alpha (ER-alpha) signaling pathway (AID 743075; calls by dose curve;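 also: HEK293 GripTite cells with ER-alpha and UAS-driven beta-lactamase reporter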; also: potency is read from the fitted curve at half-maximal effect).
A short description of assay [26]: qHTS assay to identify small molecule antagonists of the estrogen receptor alpha (ER-alpha) signaling pathway using the BG1 cell line (AID 743080; calls by dose curve; also: series mostly up to about 70 µM; nearly all actives have a fitted effect of over 25% in size). The method in brief:
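Antagonist mode: compounds in DMSO were pinned onto BG1-Luc-4E2 cells alongside 17beta-estradiol agonist, incubated 21.5 h, and ERE-driven luciferase measured with ONE-Glo. Cytotoxicity was multiplexed using CellTiter-Fluor fluorescence.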

Assay [27] can be described thus: qHTS assay to identify small molecule antagonists of the estrogen receptor alpha (ER-alpha) signaling pathway using the BG1 cell line - cell viability counter screen (AID 743081).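 Also: compound given together with 17beta-estradiol as the ER stimulus; series mostly up to about 70 µM; nearly all actives have a fitted effect of over 45% in size.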
Another assay concerns the target Aromatase (Homo sapiens) (UniProt P11511). The assay is described as follows: qHTS assay to identify aromatase inhibitors (AID 743083). Also: series mostly up to about 70 µM; nearly all actives have a fitted effect of over 55% in size.
Assay [28] is described as follows: qHTS assay to identify aromatase inhibitors - cell viability counter screen (AID 743084).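 Also: cells stimulated with testosterone during compound exposure; nearly all actives have a fitted effect of over 55% in size.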
For assay [29], the target named is Aryl hydrocarbon receptor (Homo sapiens) (UniProt P35869). The assay is described as follows: qHTS assay to identify small molecule that activate the aryl hydrocarbon receptor (AhR) signaling pathway (AID 743085).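 Also: HG2L7.5c1 human HepG2 liver cells with stably integrated DRE-driven firefly reporter; series mostly up to about 70 µM; nearly all actives have a fitted effect of over 15% in size.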 The method in brief:
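Luminescence (ONE-Glo) from a dioxin-responsive-element luciferase reporter in HG2L7.5c1 HepG2 cells after 24 hr compound exposure at 37C; viability measured by CellTiter-Fluor fluorescence beforehand.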

Assay [30] is described as follows: qHTS assay to identify small molecule that activate the aryl hydrocarbon receptor (AhR) signaling pathway - cell viability counter screen (AID 743086).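 Also: HepG2 liver cells carrying the AhR DRE luciferase reporter; series mostly up to about 70 µM; nearly all actives have a fitted effect of over 45% in size.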 Summed up:
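HepG2-AhR-luc (HG2L7.5c1) cells, 4000/well, treated 24 h at 37 C with compound; viability measured as CellTiter-Fluor fluorescence after 30 min in the same wells as the luciferase read.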

Assay [31] is described as follows: qHTS assay for small molecules that induce genotoxicity in human embryonic kidney cells expressing luciferase-tagged ATAD5 - cell viability (AID 651634; calls by dose curve; also: nearly all actives have a fitted effect of over 25% in size). Summed up: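 Cytotoxicity counterscreen in HEK293T cells bearing an ATAD5-luciferase reporter: live-cell protease activity measured by CellTiter-Fluor fluorescence after 15.5 hr compound exposure.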
Assay [32] can be described thus: qHTS assay for identifying genotoxic compounds that show differential cytotoxicity against isogenic chicken DT40 cell lines with known DNA damage response pathways - Rev3 mutant cell line (AID 743014). Also: potency is read from the fitted curve at half-maximal effect; nearly all actives have a fitted effect of over 55% in size.
Assay [33] in a line: qHTS assay for identifying genotoxic compounds that show differential cytotoxicity against isogenic chicken DT40 cell lines with known DNA damage response pathways - Rad54/Ku70 mutant cell line (AID 743015). Also: potency is read from the fitted curve at half-maximal effect; nearly all actives have a fitted effect of over 60% in size.
A short description of assay [34]: qHTS assay to identify small molecule antagonists of the thyroid receptor (TR) signaling pathway - cell viability counter screen (AID 743064). Also: nearly all actives have a fitted effect of over 50% in size. Summed up: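 In-well cytotoxicity read by CellTiter-Fluor (30 min, 37 C) following 23.5 h exposure of GH3 cells bearing a TRE-luciferase sensor. Compounds were added alongside 1 nM (final) T3 to drive TR transactivation.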

For assay [35], the system named is thyroid hormone receptor (rat, GH3 cells). The assay is described as follows: qHTS assay to identify small molecule agonists of the thyroid receptor (TR) signaling pathway (AID 743066; calls by dose curve).
Assay [36] is described as follows: qHTS assay to identify small molecule antagonists of the estrogen receptor alpha (ER-alpha) signaling pathway - cell viability counter screen (AID 743074; calls by dose curve).
For assay [37], the target named is Estrogen receptor (Homo sapiens) (UniProt P03372). The assay can be described thus: qHTS assay to identify small molecule agonists of the estrogen receptor alpha (ER-alpha) signaling pathway using the BG1 cell line (AID 743079). Also: potency is read from the fitted curve at half-maximal effect; nearly all actives have a fitted effect of over 20% in size.
Sequence of Estrogen receptor (Homo sapiens) (P03372 whole entry, looked up): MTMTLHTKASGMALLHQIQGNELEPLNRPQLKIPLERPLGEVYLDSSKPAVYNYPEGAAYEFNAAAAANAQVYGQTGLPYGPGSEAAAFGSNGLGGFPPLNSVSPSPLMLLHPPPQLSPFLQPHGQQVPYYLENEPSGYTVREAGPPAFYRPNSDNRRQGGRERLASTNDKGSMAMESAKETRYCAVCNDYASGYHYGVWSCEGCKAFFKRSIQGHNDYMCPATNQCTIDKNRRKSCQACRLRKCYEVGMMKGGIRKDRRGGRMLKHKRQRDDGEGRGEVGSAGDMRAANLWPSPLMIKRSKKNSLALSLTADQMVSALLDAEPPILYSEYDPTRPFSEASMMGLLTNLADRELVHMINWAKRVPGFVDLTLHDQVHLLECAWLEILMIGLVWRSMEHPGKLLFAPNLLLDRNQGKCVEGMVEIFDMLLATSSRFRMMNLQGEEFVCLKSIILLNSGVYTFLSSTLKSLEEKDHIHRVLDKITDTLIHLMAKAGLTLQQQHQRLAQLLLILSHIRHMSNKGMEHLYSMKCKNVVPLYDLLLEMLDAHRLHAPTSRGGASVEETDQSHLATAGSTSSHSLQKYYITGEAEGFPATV
Assay [38] addresses Peroxisome proliferator-activated receptor gamma (Homo sapiens) (UniProt P37231). The assay is described as follows: qHTS assay to identify small molecule agonists of the peroxisome proliferator-activated receptor gamma (PPARg) signaling pathway (AID 743094; active = well fitted activation curve with a large enough effect in the signal ratio in the repeat runs, not every such curve was filed as active; inconclusive = weak or mixed curves, or effect the other way; inactive = no such curve, though single readings can be large or run the other way; the % refers to the signal ratio). The method in brief:
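Quantitative HTS agonist mode: stable HEK293H line with UAS-beta-lactamase reporter under PPARg control, 17 h compound exposure at 37C, fluorescence after 1 h FRET substrate loading at room temperature.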

Activity calls are given as the source filed them. Unless noted, calls follow the shape of the dose curve; as a rule, active = well fitted curve in the direction sought with a large enough effect in the repeat runs; inconclusive = weak or mixed curves; inactive = no such curve, though single readings can be large; an effect the other way counts as inactive or inconclusive.

Sequence of Acetylcholinesterase (Homo sapiens) (P22303 whole entry, looked up): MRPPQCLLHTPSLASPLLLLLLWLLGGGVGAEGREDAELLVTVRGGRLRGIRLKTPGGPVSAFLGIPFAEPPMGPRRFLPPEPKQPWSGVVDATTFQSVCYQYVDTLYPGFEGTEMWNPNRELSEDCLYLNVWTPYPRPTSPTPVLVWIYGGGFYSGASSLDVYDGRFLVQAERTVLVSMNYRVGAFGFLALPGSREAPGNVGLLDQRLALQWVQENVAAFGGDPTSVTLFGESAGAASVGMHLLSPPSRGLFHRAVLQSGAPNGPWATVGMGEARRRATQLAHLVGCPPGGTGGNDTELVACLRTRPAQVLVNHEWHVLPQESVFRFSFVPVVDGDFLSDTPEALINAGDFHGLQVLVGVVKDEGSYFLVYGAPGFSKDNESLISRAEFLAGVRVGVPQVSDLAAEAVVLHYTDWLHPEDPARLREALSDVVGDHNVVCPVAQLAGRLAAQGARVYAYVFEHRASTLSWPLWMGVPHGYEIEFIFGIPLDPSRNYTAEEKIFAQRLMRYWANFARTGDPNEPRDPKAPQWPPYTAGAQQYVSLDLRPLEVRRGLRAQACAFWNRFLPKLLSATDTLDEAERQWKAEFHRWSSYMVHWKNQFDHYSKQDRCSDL
Sequence of Aryl hydrocarbon receptor (Homo sapiens) (P35869 whole entry, looked up): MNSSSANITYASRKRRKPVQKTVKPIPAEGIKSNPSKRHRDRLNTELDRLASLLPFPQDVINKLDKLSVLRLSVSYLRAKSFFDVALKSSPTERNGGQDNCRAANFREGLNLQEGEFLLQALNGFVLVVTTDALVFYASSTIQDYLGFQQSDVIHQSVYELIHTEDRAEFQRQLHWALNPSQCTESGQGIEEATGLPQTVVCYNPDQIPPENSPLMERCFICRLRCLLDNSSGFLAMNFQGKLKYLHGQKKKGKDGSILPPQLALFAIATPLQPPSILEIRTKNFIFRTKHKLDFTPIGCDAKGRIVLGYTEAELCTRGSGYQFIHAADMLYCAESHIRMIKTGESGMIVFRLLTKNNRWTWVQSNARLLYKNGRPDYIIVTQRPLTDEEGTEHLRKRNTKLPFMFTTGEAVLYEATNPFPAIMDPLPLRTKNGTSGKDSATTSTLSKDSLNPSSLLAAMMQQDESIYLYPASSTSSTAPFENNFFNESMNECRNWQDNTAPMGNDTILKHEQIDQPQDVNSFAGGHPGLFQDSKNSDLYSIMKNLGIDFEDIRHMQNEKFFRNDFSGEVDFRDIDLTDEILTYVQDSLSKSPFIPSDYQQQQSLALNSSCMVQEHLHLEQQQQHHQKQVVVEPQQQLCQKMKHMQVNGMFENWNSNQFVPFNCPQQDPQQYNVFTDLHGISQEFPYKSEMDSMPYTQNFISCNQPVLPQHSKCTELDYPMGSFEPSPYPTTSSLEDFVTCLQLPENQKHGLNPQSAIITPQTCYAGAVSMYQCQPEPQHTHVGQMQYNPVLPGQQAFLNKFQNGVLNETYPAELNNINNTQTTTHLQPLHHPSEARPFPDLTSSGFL
Sequence of Aromatase (Homo sapiens) (P11511 whole entry, looked up): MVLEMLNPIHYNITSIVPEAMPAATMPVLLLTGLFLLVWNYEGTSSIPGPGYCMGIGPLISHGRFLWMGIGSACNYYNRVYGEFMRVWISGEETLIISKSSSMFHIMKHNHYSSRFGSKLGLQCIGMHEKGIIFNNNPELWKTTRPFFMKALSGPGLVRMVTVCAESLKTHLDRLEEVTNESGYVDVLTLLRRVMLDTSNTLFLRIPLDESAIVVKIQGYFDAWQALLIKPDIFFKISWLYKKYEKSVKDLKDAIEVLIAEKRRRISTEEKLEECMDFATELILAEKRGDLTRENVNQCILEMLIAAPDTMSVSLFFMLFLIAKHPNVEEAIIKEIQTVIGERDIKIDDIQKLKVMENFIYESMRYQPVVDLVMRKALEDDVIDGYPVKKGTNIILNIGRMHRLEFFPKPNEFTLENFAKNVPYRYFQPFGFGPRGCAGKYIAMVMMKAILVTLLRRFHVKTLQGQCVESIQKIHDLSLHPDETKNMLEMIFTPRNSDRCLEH
Sequence of Peroxisome proliferator-activated receptor gamma (Homo sapiens) (P37231 whole entry, looked up): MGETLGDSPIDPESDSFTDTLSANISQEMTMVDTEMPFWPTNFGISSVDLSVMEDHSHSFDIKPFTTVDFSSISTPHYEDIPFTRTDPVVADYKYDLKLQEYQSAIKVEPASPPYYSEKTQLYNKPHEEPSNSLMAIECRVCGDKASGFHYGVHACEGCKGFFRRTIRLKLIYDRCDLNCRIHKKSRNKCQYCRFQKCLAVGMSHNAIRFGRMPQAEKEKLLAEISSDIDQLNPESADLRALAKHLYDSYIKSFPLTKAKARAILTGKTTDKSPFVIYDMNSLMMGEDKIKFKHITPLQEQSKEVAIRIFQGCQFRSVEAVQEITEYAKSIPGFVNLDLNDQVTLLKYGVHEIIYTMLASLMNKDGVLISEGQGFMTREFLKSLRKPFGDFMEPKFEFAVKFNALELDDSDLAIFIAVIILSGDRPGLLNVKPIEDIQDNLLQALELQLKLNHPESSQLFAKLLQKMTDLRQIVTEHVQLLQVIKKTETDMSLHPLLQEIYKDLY

As to `CCN(CC)CCNc1ccc(CNC=O)c2sc3ccc(OC)cc3c(=O)c12`, the Potency in assay [1] was 39.9 µM (active). For the same compound, the Potency result in [2] was “inactive”.
As to `CC[C@@H](O)C(C[C@@H](C)N(C)C)(c1ccccc1)c1ccccc1`, the compound was classed as inactive in assay [3], in assay [5], in [6], in assay [7], in assay [8] and in assay [9]. Also, the outcome in assay [10], in [11], in assay [12], in assay [13], in [14] and in [15] was inactive. Further, the compound was called inactive in assay [16], in assay [17], in [18], in assay [23], in assay [24] and in assay [26]. Moreover, the compound was classed as inactive in assay [28] and in assay [29]. Also, the Potency result in assay [4], in [19], in [20], in assay [22], in assay [25] and in assay [27] was “inactive” throughout. For the same compound, the Potency entry (with Aromatase (Homo sapiens); in assay [30]) was “inactive” in each case. The Potency in [21] is 55.1 µM (active).
Turning to `Nc1cc(Cl)c(O)c(Cl)c1`, the Potency result in assay [1] and in assay [2] was “inactive” throughout.
On to `C[C@]12CC[C@H]3[C@@H](CCC4=CC(=O)CC[C@@]43C)[C@@H]1CC[C@@H]2OC(=O)CCc1ccccc1`, for which the compound was classed as inactive in assay [3], in [6], in [7], in [8], in [9] and in [10]. The result in assay [11], in [12], in [13], in [14], in assay [15] and in assay [16] was inactive. The compound was classed as inactive in assay [17], in assay [18], in assay [23], in assay [35], in assay [28] and in assay [29]. Moreover, in [38], the compound was classed as inactive. In addition, the Potency entry (in assay [31]; in [22]; in [34]; in [36]; in [27]; with Aromatase (Homo sapiens)) was “inactive” throughout. Further, the Potency entry in [30] was “inactive”. Further, the Potency in assay [19] was 6.16 µM (active); in assay [21] it was 5.45 µM (active); in assay [32], 8.63 µM (active); in [33], 8.63 µM (active); in assay [25] it was 3.89 µM [inconclusive] (active); in [37], 0.0306 µM (active).
